# Bioassay records (PubChem BioAssay)
# An excerpt weighted towards active compounds, which were near 3.4% of everything screened.
# AI-2 QS mod = Vibrio harveyi AI-2 quorum sensing modulation. Vibrio harveyi JMH597 AI-2 luminescence/OD600 ratio, 9 h; stronger effect = lower value; strain lacks LuxN and CqsS sensors; 0 = neutral-control median. activity change, % at 7.5 µM. hit rate 0.4% among 300,000; in the data active = activity change below about -75%, passing the limit was not always enough;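 also: luminescence divided by OD600 gain over 9 h not by final OD600 alone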
# HSP90 refold inh = blocks HSP90-mediated luciferase refolding in reticulocyte lysate | Rabbit reticulocyte lysate, luciferase refolding luminescence, 3 h | inhibition, % at 5.6 µM | hit rate 0.91% among 290,000 | AID 1789;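 active = inhibition above the screen-wide mean plus 3 SD, computed separately per campaign, cut at about 16% in these data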;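 also: 0% = DMSO wells and 100% = 60 µM geldanamycin wells; inhibitors lower the luminescence because luciferase stays unfolded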
# HSF1 inh = HSF1 inhibition | activity change, negative = inhibition, % at 7.5 µM (by protocol) | NIH3T3-HGL HSE-luciferase, MG132-induced, luminescence 8 h; stronger effect = lower value | hit rate 0.77% among 300,000;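 active = more than half of replicate wells show activity change below -50%, luminescence cut by over half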;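 also: luciferase reports HSF-1 transcriptional activity via heat shock element; 0% = median of DMSO wells and -100% = zero luminescence signal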
# PG9 Ab binder = PG9 antibody binding by small molecule. AID 624416. inhibition, % at 6.7 µM. hit rate 0.43% among 360,000. TR-FRET gp120-PG9 antibody binding; in the data active = inhibition above about 8.5%
# SMARCA2 activ = activators of SMARCA2 function. MG213 cells, MMTV-luciferase reporter, dexamethasone, overnight. activation, % at 9.1 µM. hit rate 1% among 370,000. AID 652017; in the data active = activation above about 7.8%;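 also: 0% = vehicle wells and 100% = reference activator wells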
# GAA850 FXN act = increases GAA850 frataxin promoter reporter activity; HEK293 lucGAA850 FXN promoter luciferase reporter, 24 h; percent of 10 µM SAHA response; activation, % at 6 µM; hit rate 0.56% among 360,000;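 active = activation above the average of all compounds screened plus 3 SD, cutoff fixed separately per campaign, cut at about 7.5% in these data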;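 also: 0% = DMSO wells and 100% = 10 µM SAHA wells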
# SMARCA2 act conf = confirmation of SMARCA2 (BRM) function activators; AID 652260; shares compounds with SMARCA2 activ; MG213 cells, MMTV-luciferase with dexamethasone, luminescence, overnight; MG213 cells expressing E1A, Rb sequestered; DMSO wells 0%, reference activator 100%; hit rate 30% among 3,500; activation, % at 9.1 µM;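 active = activation above its plate's cutoff, the mean activation of tested wells plus 3 SD, cut at about 7.9% in these data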
# VP16 Luc act = counter-screen for SMARCA2 activators: GAL4-VP16 luciferase reporter activation | shares compounds with SMARCA2 activ | AID 686939 | hit rate 41% among 3,500 | HEK293 GAL4-VP16 pG5luc reporter, luciferase luminescence; scaled: DMSO wells 0%, SAHA wells 100% | activation, % at 9.1 µM;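 active = activation above the solvent-only control well mean plus 3 SD, averaged across control plates, cut at about 5.2% in these data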
# * hit, by the source's call; . = no result shown; ! = a repeat was not active.
SMILES,AI-2 QS mod,HSP90 refold inh,HSF1 inh,PG9 Ab binder,SMARCA2 activ,GAA850 FXN act,SMARCA2 act conf,VP16 Luc act
O=C(Nc1cccc(Cl)c1)c1cnn2cccnc12,15.6,-1.9,-6.0,0.0,8.1*,5.2,8.3*,12.0*
COC(=O)[C@]12C[C@H](CC(=O)NCCCN3CCCC3=O)C(=O)N(Cc3ccc4c(c3)OCO4)C1=C[C@H](COCc1ccccc1)O[C@@H]2C,.,.,.,-0.2,4.0,.,.,.
CSc1nc(Cl)cc(Nc2ccc(O)cc2)n1,4.6,-3.3,14.6,-3.8,14.2*,5.1,5.9,3.8
CCN(CC)c1ccc(/C=N/NC(=O)Nc2ccccc2)cc1,15.3,-3.6,17.5,-5.0,11.5*,3.3,11.5*,10.8*
CCN(C(=O)[C@@H](C)[C@@H](O)c1ccc(Cl)cc1)c1ccccc1,.,.,.,.,-2.5,.,.,.
O=C(N/N=C/c1ccc(Br)s1)c1ccccn1,28.6,10.8,26.9,-3.0,10.6*,2.3,14.2*,9.0*
COc1ccc(C2=NOC(C(=O)Nc3cc(Br)ccc3O)C2)cc1OC (configuration not stated),19.3,3.3,-1.6,-2.6,8.6*,2.2,-0.1,-0.9
Cc1cccc(/C(N)=N/OC(=O)c2ccc(Br)o2)c1,14.2,-0.3,27.2,-3.2,5.0,4.2,.,.
CCOc1cccc(C(=O)Nc2cccc(C(C)=O)c2)c1,6.5,-0.2,42.1,-0.2,0.0,1.9,.,.
CC1=CC(C)=Nc2ccc(C)cc2N1,24.2,3.6,-27.6,-0.4,8.8*!,6.9,6.8,11.2*
Cc1ccc(S(=O)(=O)N2CCN(C(=O)c3c(-c4ccccc4)noc3C)CC2)cc1C,24.0,-0.8,-2.0,-0.6,0.0,1.7,.,.
Cc1cccc(NC(=O)CN2C(=O)N/C(=C\c3ccccc3OCc3ccc(C(=O)O)cc3)C2=O)c1,.,1.5,-0.2,-0.8,8.7*,-0.1,1.4,0.3
CCOC(=O)c1sc(NC(=O)c2ccc(S(=O)(=O)N(C)C)cc2)nc1C,16.5,-2.6,-39.3,-2.4,0.5,0.1,.,.
COc1ccc(CCNC(=O)/C(C#N)=C2\N=C(NC(=O)c3ccco3)c3ccccc32)cc1,29.9,0.8,2.7,-11.4,-1.9,1.4,.,.
CCOC(=O)c1cnc2c(N=Nc3ccccc3)c(N)nn2c1N,25.7,3.1,-15.5,-1.3,8.3*,4.1,10.8*,12.5*
CS(=O)(=O)Nc1cccc(-c2cc(NC=O)c3ncc(-c4ccc(F)c(Cl)c4)n3c2)c1,.,.,.,-0.6,9.1*,-0.2,5.8,1.6
COc1ccc(-n2nc(C(=O)NCC(=O)NCCN(C)C)c3ccccc3c2=O)c(OC)c1,12.5,-4.4,-4.3,-0.8,-4.0,0.8,.,.
CC1=NN(Cc2ccccc2)C(=O)C1,6.7,4.5,0.8,-1.1,10.2*,-2.6,-4.2,1.4
CS(=O)(=O)N(CC(=O)N1CCCCCC1)c1ccc2c(c1)OCCO2,28.0,0.2,-5.4,-2.3,8.0*,-0.1,-3.5,0.6
COc1ccccc1-c1nnc(-c2ccc(C)cc2)o1,11.6,.,53.4,-0.3,12.5*,2.8,7.0,7.1*
COC(=O)C1=C(C)N(Cc2ccccc2C(F)(F)F)C(=NCc2ccccc2C(F)(F)F)NC1c1cccc(C(F)(F)F)c1 (configuration not stated),.,.,.,-1.4,-0.9,.,.,.
O=c1cc(-c2ccccc2)oc2cc(O)c(O)c(O)c12,.,.,.,-2.1,8.3*,2.0,9.4*,12.6*
Cn1c(=O)c([N+](=O)[O-])c(NCCc2ccccc2)c2ccccc21,6.4,0.5,-1.9,-0.8,11.7*,0.9,1.0,-1.1
CCc1c(-c2ccc(Br)cc2)ncn1CCc1ccccc1OC,.,.,.,0.8,-4.2,.,.,.
CCCCC(=O)N(Cc1ccccc1)c1ccccc1C(=O)Nc1cc(OC)ccc1OC,.,.,.,.,-6.3,.,.,.
SMILES,AI-2 QS mod,HSP90 refold inh,HSF1 inh,PG9 Ab binder,SMARCA2 activ,GAA850 FXN act,SMARCA2 act conf,VP16 Luc act
O=C(O)c1cc(NC(=O)c2ccc([N+](=O)[O-])cc2)cc(NC(=O)c2ccc([N+](=O)[O-])cc2)c1,8.9,-5.7,0.6,0.3,-2.6,0.2,.,.
Cc1ccc(S(=O)(=O)N2CCCCC2)cc1NCC(=O)Nc1ccc(Br)cc1F,.,.,.,1.1,-8.5,-3.0,.,.
Cc1cc(OCC(=O)NC(C)C)cc(C)c1Cl,5.7,1.0,-5.1,-1.2,11.4*,0.6,-4.8,-0.7
Cc1c(NC(=O)C2CC(c3c(F)cccc3Cl)=NO2)c(=O)n(-c2ccccc2)n1C (configuration not stated),7.2,2.7,-11.4,0.1,8.4*,-2.3,0.2,-0.6
C=CC(=O)Nc1cccc(Nc2nc(N[C@H]3CC[C@H](N(C)C)CC3)nc3c2ncn3C(C)C)c1,.,.,.,.,.,-13.9,.,.
Cc1ccsc1C(=O)Nc1nccs1,41.9,-2.2,11.1,-2.9,9.3*,1.2,2.7,2.8
Cc1cc(Cl)ccc1-c1nc(NC(C)C)nc2ccsc12,.,.,.,0.3,-2.3,4.0,.,.
O=C(/C=C/c1ccc(Cl)cc1Cl)N1CCc2ccccc21,-1.0,-3.8,21.5,0.4,8.7*,2.8,8.3*,8.6*
CN(C)c1ccc(C(=O)NCCc2ccccc2-c2ccccc2CCC(=O)NCc2ccccc2)cc1,.,.,.,.,-1.4,.,.,.
Cc1ccc(C(=O)CSc2nc(C)cc(=O)[nH]2)cc1,17.9,4.8,2.2,-1.2,8.2*,-2.7,-2.2,0.4
COC(=O)C[C@H]1CC[C@@H]2[C@@H](COc3ccc(NC(=O)Nc4cccc(C)c4)cc3C(=O)N2C)O1,.,.,.,.,-3.0,.,.,.
CC(C1=CCCCC1)c1cnn(C)c1 (configuration not stated),.,.,.,.,9.4*,.,-0.7,-0.8
COC(=O)[C@]12C[C@H](CC(=O)NCc3cccc(C(F)(F)F)c3)C(=O)N(Cc3ccc4c(c3)OCO4)C1=C[C@H](C(C)(C)C)O[C@@H]2C,.,.,.,-0.1,-3.6,.,.,.
COc1ccc(Nc2nc(-c3ccccc3)nc3ccccc23)c(OC)c1,-6.1,1.3,1.4,-2.6,0.2,2.3,.,.
CCn1cc(CN2CCCC(C(=O)Nc3cccc(-c4cc5ccccc5[nH]4)c3)C2)c(C)n1 (configuration not stated),17.3,-0.7,-0.9,-0.7,-2.6,-0.2,.,.
O=C(Nc1ccc(F)cc1)C(c1ccccc1)N1CCN(c2ccncc2)CC1 (configuration not stated),.,.,.,-0.1,8.3*,.,1.5,-0.3
Oc1ccccc1-c1nnc(-c2ccc(C(F)(F)F)cc2)o1,24.7,-2.4,-63.2*,1.2,9.9*,1.9,4.0,6.9*
COC(=O)[C@]12C[C@H](CC(=O)NCCCN3CCCC3=O)C(=O)N(Cc3ccc(Cl)cc3Cl)C1=C[C@H](C(C)C)O[C@@H]2C1CC1,.,.,.,.,-2.1,.,.,.
CC(=O)Nc1ccc(C(=O)N/N=C/c2cccnc2)cc1,24.9,1.5,-4.8,-0.5,-4.0,2.2,.,.
